Here are results for 23 compounds from PubChem BioAssay (NCATS).

Records with an inconclusive call do not appear. Unmarked numbers belong to inactive results. Active and inactive are the calls of the source. Calls come from the whole dose curve; as a rule, active = well fitted curve in the direction sought with a large enough effect; inconclusive = small, poorly fitted or top-dose-only effect, or another doubt; inactive = no such curve, though single readings can be large; an effect the other way counts as inactive or inconclusive.

In assay [1] the target is Rap guanine nucleotide exchange factor 3 (Homo sapiens) (UniProt O95398). As to the kind of experiment: Confirmatory qHTS for antagonist of cAMP-regulated guanine nucleotide exchange factor 3 (EPAC1) (AID 1645880). Note: nearly all actives have a fitted effect of over 55% in size. Note: potency is the fitted concentration of half-maximal effect. The procedure, abridged:
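Released BODIPY-GDP fluoresces less than Rap1-bound BODIPY-GDP; the signal is followed at 480/540 nm at 5-min intervals over 30 min, after 5 min at room temperature. Reactions contain 100 nM EPAC1, 250 nM RAP1B-BODIPY-GDP and 50 uM GDP; results are normalized to ATA and DMSO.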
A general note: Quantitative high-throughput screening tests each substance at several concentrations.

Assay [2] has the same target. As to the kind of experiment: Confirmatory qHTS for agonist of cAMP-regulated guanine nucleotide exchange factor 3 (EPAC1) (AID 1645881).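 For activation: EPAC1 catalysed release of BODIPY-GDP from Rap1B seen as fluorescence loss; 100% = effect of cAMP agonist control.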 Note: nearly all actives have a fitted effect of over 75% in size. Note: potency is the fitted concentration of half-maximal effect.
The target of assay [3] is Rap guanine nucleotide exchange factor 4 (Homo sapiens) (UniProt Q8WZA2). As to the kind of experiment: Confirmatory qHTS for agonist of cAMP-regulated guanine nucleotide exchange factor 4 (EPAC2) (AID 1645884). For activation: % is set by controls: 0 for no effect and ±100 for the full control effect.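 Note: nucleotide exchange releases bodipy-GDP from Rap1 and this lowers its fluorescence; nearly all actives have a fitted effect of over 65% in size.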 Note: potency is the fitted concentration of half-maximal effect.
Rap guanine nucleotide exchange factor 4 (Homo sapiens), sequence (Q8WZA2 whole entry, looked up): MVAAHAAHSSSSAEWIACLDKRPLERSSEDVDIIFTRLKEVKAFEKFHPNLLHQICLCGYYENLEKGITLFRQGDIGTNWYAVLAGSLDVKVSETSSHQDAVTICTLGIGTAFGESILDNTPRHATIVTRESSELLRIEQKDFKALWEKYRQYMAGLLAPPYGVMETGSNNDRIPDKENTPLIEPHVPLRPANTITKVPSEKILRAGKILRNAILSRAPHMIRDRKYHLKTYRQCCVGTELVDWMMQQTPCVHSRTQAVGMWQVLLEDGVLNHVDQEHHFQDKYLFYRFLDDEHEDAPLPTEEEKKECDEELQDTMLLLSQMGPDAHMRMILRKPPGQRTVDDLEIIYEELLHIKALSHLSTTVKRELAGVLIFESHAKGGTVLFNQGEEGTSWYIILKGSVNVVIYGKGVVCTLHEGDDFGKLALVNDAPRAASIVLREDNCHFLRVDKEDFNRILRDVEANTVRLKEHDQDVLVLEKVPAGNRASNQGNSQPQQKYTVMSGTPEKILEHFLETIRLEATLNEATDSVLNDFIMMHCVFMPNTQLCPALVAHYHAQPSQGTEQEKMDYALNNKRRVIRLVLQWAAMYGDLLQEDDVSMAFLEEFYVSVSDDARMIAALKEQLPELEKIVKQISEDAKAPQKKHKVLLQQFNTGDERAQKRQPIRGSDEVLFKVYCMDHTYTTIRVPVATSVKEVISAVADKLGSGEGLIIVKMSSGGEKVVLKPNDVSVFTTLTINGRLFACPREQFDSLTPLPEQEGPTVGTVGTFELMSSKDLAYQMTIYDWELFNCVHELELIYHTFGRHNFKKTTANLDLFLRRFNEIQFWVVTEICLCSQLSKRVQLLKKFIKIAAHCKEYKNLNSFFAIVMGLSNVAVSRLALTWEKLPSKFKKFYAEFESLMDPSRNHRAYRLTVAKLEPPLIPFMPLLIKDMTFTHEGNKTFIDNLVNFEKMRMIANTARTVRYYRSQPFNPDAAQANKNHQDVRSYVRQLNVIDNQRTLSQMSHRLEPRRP
Assay [4] shares this target. As to the kind of experiment: Confirmatory qHTS for antagonist of cAMP-regulated guanine nucleotide exchange factor 4 (EPAC2) (AID 1645885). For activity change, negative = inhibition: % is set by controls: 0 for no effect and ±100 for the full control effect. Note: nearly all actives have a fitted effect of over 25% in size. Note: potency is the fitted concentration of half-maximal effect.
Assay [5] has as its target Rap guanine nucleotide exchange factor 3 (Homo sapiens) (UniProt O95398). As to the kind of experiment: Counterscreen qHTS for antagonist of cAMP-regulated guanine nucleotide exchange factor 3 (EPAC1) (AID 1645888). Note: % of control where 0% means no effect. In short, it runs like this:
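Measured: fluorescence of BODIPY-GDP bound to Rap1B, which falls as exchange proceeds. Conditions include 50 uM competing GDP, 5 and 30 min reads, and a later cAMP challenge for antagonist detection.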

Rap guanine nucleotide exchange factor 3 (Homo sapiens), sequence (O95398 whole entry, looked up): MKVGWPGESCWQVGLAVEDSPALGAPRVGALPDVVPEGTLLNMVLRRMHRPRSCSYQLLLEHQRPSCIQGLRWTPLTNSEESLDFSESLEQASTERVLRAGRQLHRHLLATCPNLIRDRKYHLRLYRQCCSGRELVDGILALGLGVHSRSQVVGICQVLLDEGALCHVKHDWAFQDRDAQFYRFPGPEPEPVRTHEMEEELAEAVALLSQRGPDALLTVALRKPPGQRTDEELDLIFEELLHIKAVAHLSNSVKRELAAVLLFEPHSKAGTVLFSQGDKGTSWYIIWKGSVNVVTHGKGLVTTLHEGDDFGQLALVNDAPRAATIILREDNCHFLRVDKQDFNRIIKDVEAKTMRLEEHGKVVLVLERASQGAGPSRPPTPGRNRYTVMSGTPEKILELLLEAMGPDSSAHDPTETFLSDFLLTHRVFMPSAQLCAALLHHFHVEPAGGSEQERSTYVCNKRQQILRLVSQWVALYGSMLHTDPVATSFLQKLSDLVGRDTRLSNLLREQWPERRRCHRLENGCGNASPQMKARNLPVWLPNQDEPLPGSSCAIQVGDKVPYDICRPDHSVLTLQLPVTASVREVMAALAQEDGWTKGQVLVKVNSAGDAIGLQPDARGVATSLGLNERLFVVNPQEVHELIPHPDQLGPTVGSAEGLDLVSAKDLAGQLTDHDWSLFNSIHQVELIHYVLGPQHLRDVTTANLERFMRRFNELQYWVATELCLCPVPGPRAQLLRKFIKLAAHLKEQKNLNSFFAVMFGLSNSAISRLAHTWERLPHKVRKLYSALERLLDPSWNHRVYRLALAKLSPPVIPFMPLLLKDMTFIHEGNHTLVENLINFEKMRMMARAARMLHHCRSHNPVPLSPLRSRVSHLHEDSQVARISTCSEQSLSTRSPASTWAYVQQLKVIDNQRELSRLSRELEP

For `O=C1C(c2ccccc2)=[N+]([O-])c2ccccc21`, the Potency result in assay [1], in assay [2], in assay [3], in assay [4] and in assay [5] was “inactive” in each case.

Take `Cc1sc(NC(=O)C2=COCCO2)nc1-c1ccc(Cl)cc1`: the Potency result in assay [1], in assay [2], in assay [3], in assay [4] and in assay [5] was “inactive” each time.

For `N#C/C(=C\c1ccc(O)c([N+](=O)[O-])c1)c1nc2ccccc2s1`, the Potency in assay [1] is 33.8 µM (active). The Potency entry in assay [2], in assay [3], in assay [4] and in assay [5] was “inactive” in each case.

As for `COc1ccc(NC(=O)COc2ccccc2C#N)c(S(=O)(=O)N2CCCCC2)c1`, the Potency result in assay [1], in assay [2], in assay [3], in assay [4] and in assay [5] was “inactive” throughout.

In the case of `COc1ccc(C(C(=O)c2ccccc2)c2ccccc2)cc1` (stereo not given), the Potency entry in assay [1], in assay [4] and in assay [5] was “inactive” each time. Also, the Potency in assay [2] is 100 µM (active); in assay [3] it was 50.1 µM (active).

With `CC(=O)/C(=C/N(C)C)Sc1ccc(C)cc1`, the Potency entry in assay [1], in assay [2], in assay [3], in assay [4] and in assay [5] was “inactive” throughout.

Regarding `COc1cc2cc(CNc3ccc(C)cc3)c(=O)n(CC(=O)Nc3ccc(F)cc3F)c2cc1OC`, the Potency entry in assay [1], in assay [2], in assay [3], in assay [4] and in assay [5] was “inactive” throughout.

With `Cc1ccc(N(Cc2cccs2)C(=O)c2ccccc2)cc1`, the Potency entry in assay [1], in assay [2], in assay [3], in assay [4] and in assay [5] was “inactive” in each case.

In the case of `COc1ccc(C(C#N)N2N=C(C)CC2c2ccccc2)cc1` (stereo not given), the Potency entry in assay [1], in assay [2], in assay [3] and in assay [5] was “inactive” each time. Further, the Potency in assay [4] was 47.8 µM (active).

Regarding `COC(=O)c1cc2sc(C)cc2n1Cc1ccccc1`, the Potency result in assay [1], in assay [2], in assay [3], in assay [4] and in assay [5] was “inactive” throughout.

As for `CC(=O)NCCn1c(C)cc2ccccc21`, the Potency entry in assay [1], in assay [2] and in assay [4] was “inactive” in each case. The activation in assay [3] was 5.87% [at 17.1 µM, percent relative to cAMP agonist control]. Moreover, the activity change, negative = inhibition in assay [5] is -13.2% [at 30.8 µM].

As to `N#Cc1c(NC(=O)c2ccc(Br)o2)n(-c2ccccc2)c2nc3ccccc3nc12`, the Potency in assay [1] was 50.1 µM (active). Further, the Potency result in assay [2] and in assay [4] was “inactive” each time. The activation in assay [3] is 1.83% [at 17.1 µM, percent relative to cAMP agonist control]. Besides, in assay [5], the activity change, negative = inhibition is -1.68% [at 30.8 µM].

As to `Cc1cc(N)c2cc(NC(=O)/C=C/c3ccccc3Cl)ccc2n1`, the Potency in assay [1] is 37.9 µM (active); in assay [2], 100 µM (active); in assay [3] it was 56.2 µM (active). Moreover, the Potency entry in assay [4] and in assay [5] was “inactive” in each case.

Take `C/C(=N\N1C(=O)c2ccccc2NC1c1ccco1)c1ccccc1O` (stereo not given): in assay [1], the Potency was 75.7 µM (active). Also, the Potency entry in assay [2], in assay [3], in assay [4] and in assay [5] was “inactive” throughout.

Turning to `COc1ccc(S(=O)(=O)N2C(=O)/C(=C3\SC(N)=NC3=O)c3ccccc32)cc1`, the Potency entry in assay [1], in assay [2], in assay [3], in assay [4] and in assay [5] was “inactive” throughout.

As to `NC(=O)COC(=O)c1ccc(Cl)c(S(=O)(=O)N(Cc2ccccc2)c2ccc(Cl)cc2)c1`, the Potency entry in assay [1], in assay [2] and in assay [4] was “inactive” each time. Further, in assay [3], the activation was 4.76% [at 17.1 µM, percent relative to cAMP agonist control]. For the same compound, the activity change, negative = inhibition in assay [5] is -4.28% [at 30.8 µM].

Regarding `Cc1nnc(SCc2cccc3ccccc23)s1`, the Potency result in assay [1], in assay [2], in assay [3], in assay [4] and in assay [5] was “inactive” throughout.

On to `CC1(C(=O)NS(=O)(=O)c2cccc(Cl)c2)CCN1C(=O)C1(c2ccc(Cl)cc2)CC1` (stereo not given), for which the Potency in assay [1] is 31.6 µM (active). The Potency entry in assay [2] and in assay [4] was “inactive” each time. Moreover, the activation in assay [3] is 2.34% [at 17.1 µM, percent relative to cAMP agonist control]. Besides, in assay [5], the activity change, negative = inhibition was -16.3% [at 30.8 µM].

In the case of `Cc1ccc(-c2csc(NS(=O)(=O)c3cccc(F)c3)n2)o1`, the Potency in assay [1] was 14.1 µM (active). Also, the Potency result in assay [2] and in assay [4] was “inactive” in each case. Further, the activation in assay [3] is -0.922% [at 17.1 µM, percent relative to cAMP agonist control]. For the same compound, the activity change, negative = inhibition in assay [5] was -6.02% [at 30.8 µM].

On to `CCOc1cc(/C=C2\SC(=S)N(NS(=O)(=O)c3ccccc3)C2=O)ccc1O`, for which the Potency was 33.8 µM (active) in assay [1] and 42.6 µM (active) in assay [4]. Further, the Potency entry in assay [2], in assay [3] and in assay [5] was “inactive” throughout.

On to `CCCCn1c(N)c(N(CCC(C)C)C(=O)Cc2ccc(S(=O)(=O)N3CCOCC3)s2)c(=O)[nH]c1=O`, for which the Potency entry in assay [1], in assay [2], in assay [3], in assay [4] and in assay [5] was “inactive” throughout.

Consider `O=C(c1ccco1)N(Cc1cccc([N+](=O)[O-])c1)c1ccc(Br)cc1`, for which the Potency result in assay [1], in assay [2], in assay [3], in assay [4] and in assay [5] was “inactive” in each case.

As to `COc1cc(/C=C2\SC(=S)N(NS(=O)(=O)c3ccc(C)cc3)C2=O)cc(OC)c1OC`, the Potency in assay [1] was 26.9 µM (active); in assay [4] it was 33.8 µM (active). The Potency result in assay [2], in assay [3] and in assay [5] was “inactive” in each case.
